G9a block: qHTS Assay for Inhibitors of Histone Lysine Methyltransferase G9a; actives 8.8% (n = 350,000); Potency, µM (highest dose often 102 µM), without a hit: top-dose activity, negative = inhibition, usual class: inhibitors; G9a H3K9 monomethylation, AlphaScreen, 2 h; Histone-lysine N-methyltransferase EHMT2 (Homo sapiens), Q96KQ7; also: % is scaled to controls: 0 for no effect and ±100 for the full control effect; nearly all actives have a fitted effect of over 75% in size
Target sequence (Q96KQ7 913-1193 limits assumed): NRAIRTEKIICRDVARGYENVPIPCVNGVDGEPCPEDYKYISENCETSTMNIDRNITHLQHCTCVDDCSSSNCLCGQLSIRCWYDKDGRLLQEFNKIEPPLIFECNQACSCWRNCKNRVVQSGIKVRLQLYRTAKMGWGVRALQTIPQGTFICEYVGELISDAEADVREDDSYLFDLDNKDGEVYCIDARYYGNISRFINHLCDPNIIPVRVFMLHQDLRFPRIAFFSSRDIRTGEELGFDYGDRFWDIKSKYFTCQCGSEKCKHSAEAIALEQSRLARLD
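Quantitative HTS format: methyltransferase activity on a biotin-tagged H3K9 peptide is measured by AlphaScreen, using a rabbit anti-monomethyl-H3K9 antibody with streptavidin donor and anti-IgG acceptor beads. Final levels are 20 nM enzyme, 500 nM peptide, 20 uM SAM; 2 h RT.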
BAZ2B block: qHTS Assay for Inhibitors of BAZ2B; Bromodomain adjacent to zinc finger domain protein 2B (Homo sapiens), Q9UIF8; AlphaScreen BAZ2B-H3K14Ac peptide displacement; Potency, µM (titrated, usually from 114 µM), for the others: at the top dose activity change, negative = inhibition, most hits filed as inhibitors; actives 4.4% (n = 360,000); also: % is scaled to controls: 0 for no effect and ±100 for the full control effect; nearly all actives have a fitted effect of over 60% in size
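Inhibition is scored as reduced AlphaScreen emission. The BAZ2B/b-H3(5-23)K14Ac complex (50 nM each) in PBS pH 7.4, 0.01% Tween-20 meets compound (up to 110 uM) for 30 min at RT before bead addition.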
Sfp inh: qHTS Assay for Inhibitors of Bacillus subtilis Sfp phosphopantetheinyl transferase (PPTase); Biochemical Sfp PPTase activity, qHTS; Potency, µM, for inactives: largest response in the series, negative = inhibition, usual class: inhibitors; actives 3.5% (n = 310,000); AID 1490, 2009;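 also: the enzyme is Sfp with the accession as filed and its product quenches rhodamine fluorescence; 0% = enzyme reaction without inhibitor and -100% = no enzyme wells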
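Reaction rates are the 30-min fluorescence difference (ex 525, em 598 nm) in wells containing 15 nM Sfp, 5 uM rhodamine-CoA and 12.5 uM BHQ-2-YbbR at pH 7.6 with 10 mM MgCl2.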
HP1b chromo inh: HTS for Inhibitors of HP1-beta Chromodomain Interactions with Methylated Histone Tails; Potency, µM (series often up to 114 µM), without a hit: at the highest dose activity change, negative = inhibition, actives largely listed as inhibitors; AID 540317, 2011; actives 0.56% (n = 390,000); AlphaScreen HP1-beta / biotin-H3K9me3 peptide binding; also: nearly all actives have a fitted effect of over 70% in size
Target sequence (P83916 whole entry, looked up): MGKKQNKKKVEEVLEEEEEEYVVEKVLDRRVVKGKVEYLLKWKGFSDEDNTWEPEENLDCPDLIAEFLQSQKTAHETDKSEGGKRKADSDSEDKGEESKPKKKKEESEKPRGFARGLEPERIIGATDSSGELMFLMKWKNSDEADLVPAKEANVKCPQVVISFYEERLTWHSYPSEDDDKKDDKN
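HP1-beta protein (50 nM final) preincubated 30 min at room temperature with biotinylated H3(1-18)K9me3 peptide (50 nM) in PBS pH 7.4, 0.01% Tween-20, then compound added for 30 min. AlphaScreen streptavidin donor/nickel chelate acceptor beads (10 ug/mL final), 30 min dark, luminescence read.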
JMJD2A Tudor: qHTS Assay for Inhibitors of JMJD2A-Tudor Domain | Lysine-specific demethylase 4A (Homo sapiens), O75164 | AlphaScreen JMJD2A-Tudor / H3K4me3 peptide binding | Potency, µM (series often up to 114 µM), without a hit: at the top dose activity change, negative = inhibition, most hits filed as inhibitors | actives 4.4% (n = 390,000) | AID 504339, 2011; also: % is scaled to controls: 0 for no effect and ±100 for the full control effect; nearly all actives have a fitted effect of over 50% in size
The depositor's hits bear a star; u = inconclusive; x = no result given; [ ] = dose if it differs, or a comment. Rows were chosen to be rich in hits. Some 12% of all compounds tested hit in one or more screens of this group. Calls follow the shape of the dose curve; as a rule, active = well fitted curve in the direction sought with a large enough effect; inconclusive = small, poorly fitted or top-dose-only effect, or another doubt; inactive = no such curve, though single readings can be large; an effect the other way counts as inactive or inconclusive. Potency is read from the fitted curve at half-maximal effect.

SMILES | G9a block | BAZ2B block | Sfp inh | HP1b chromo inh | JMJD2A Tudor
COC(=O)[C@H]1[C@H]2C[C@H]3c4[nH]c5ccccc5c4CCN3C[C@H]2CC[C@@H]1O | -29%[59 µM] | -35% | 8% | 34% | -26%
CNC(=O)NC(=O)C(C)OC(=O)c1c2c(nc3ccccc13)/C(=C/c1cccs1)CC2 (stereo not drawn) | -8%[59 µM] | 1% | 32µM* | 40% | 7%
O=C(CNC(=O)Cc1cccc2ccccc12)NCc1ccccc1F | -6% | 16% | 16% | -9% | -19%
CC1=NN(c2ccccc2)C(=O)/C1=C/c1cccc(C)c1 | 50µM* | u | -6% | -1%[57 µM] | -31%
CCN(CC)c1ccc(NC(=O)C2CCCN(S(=O)(=O)c3cccnc3)C2)c(C)c1 (stereo not drawn) | 20µM* | -32% | 0% | -7% | u
CCOP(=O)(OCC)C(NC(=O)/C=C/c1ccc(OC)cc1)c1ccccc1 (stereo not drawn) | -10% | 4% | 16% | 28% | -7%
O=C1ON=C(c2ccccc2)/C1=C/c1cccnc1 | 45µM* | -11% | 12% | 21% | -6%
CCc1ccccc1N(C)S(=O)(=O)c1ccc2[nH]cc(C(=O)N3CCc4ccccc43)c(=O)c2c1 | 20% | -5% | 6% | 4% | -17%
COc1ccc(N2C(=O)CC(NCCNc3ccc([N+](=O)[O-])cn3)C2=O)cc1 (stereo not drawn) | 6.3µM* | -22% | -10% | 23% | -18%
Cn1nc(C(=O)Nc2c(-c3ccccc3)nc3sccn23)c2ccccc2c1=O | -13%[59 µM] | u | 40µM* | 38% | -26%
COC(=O)c1cccnc1N1CCN(c2ccccc2F)CC1 | 9%[59 µM] | 26% | -6% | 28% | -2%
Cn1c2ccccc2c2c(C(=O)N3CCN(c4ccc(F)cc4)CC3)cn(C3CCCCC3)c(=O)c21 | u | -1% | x | 26% | u
COC(=O)C1=C(C)N(CC2CCCO2)C(=O)/C1=C\c1ccc(O)cc1 (stereo not drawn) | u | u | -29% | u | 35µM*
Cc1ccc(C)c(S(=O)(=O)N/N=C/c2ccc(F)cc2)c1 | 11µM* | -4% | -29% | 27% | -22%
COc1ccc(OCC(=O)Nc2ccc3c(c2)nc2n3CCSC2)cc1 | 2µM* | -1% | 5% | 3% | -13%
COc1ccc(-c2cc(C(=O)OCC(=O)NC(C)C)c3ccccc3n2)cc1 | -18% | 3% | -2% | 29% | -7%
CSc1ncc(C(=O)NCc2ccccc2F)c(-c2ccccc2)n1 | 11%[59 µM] | 9% | x | 46% | 4%
O=S(=O)(NC(=S)c1ccccc1)c1ccc(F)cc1 | 79µM* | -7% | -3% | -5% | -18%
Nc1ccc2c(c1)ncn2CCCn1cnc2cc(N)ccc21 | -29%[59 µM] | 79µM* | 11% | 22% | 45µM*
S=c1nc2c(n[nH]1)c1ccccc1n2CCc1ccccc1 | 13% | -27% | -10% | 16% | -27%
CN1CCN(/N=C/c2cccc(Cl)c2Cl)CC1 | 40µM* | u | 3% | -16% | u
Cc1ccc(NC(=S)N2CCC(C(=O)c3ccc(F)cc3)CC2)cc1C | x | x | x | 19% | -32%
Cc1sc(NC(=O)c2ccco2)c(C(c2ccc(F)cc2)N2CCN(C)CC2)c1C (stereo not drawn) | 45µM* | 50µM* | -14% | u | 56µM*
CC(=O)Nc1ccc(NC(=O)C2CC(=O)Nc3ncnn32)cc1 (stereo not drawn) | 8%[12.7 µM] | -20% | 13% | 42% | -11%
Cc1cc(C)c2c(-n3cccc3)c(C(=O)NNS(=O)(=O)c3ccc(Br)cc3)sc2n1 | u | u | -9% | 12% | 56µM*
CCSc1nc2ccccc2c(OCc2ccccc2Cl)c1C(=O)OC | 118%[59 µM] | 230% | x | 118% | 142%
